High-throughput results (PubChem)
Shown are actives, neighbours in structure and some others; about 1% of the full set was active somewhere.
TcdB GH inh: inhibitors of Clostridioides difficile toxin B glycohydrolase | inhibition, % at 9.99 µM | 350,000 tested, 0.24% active | P18177 | TcdB glycohydrolase enzymatic assay, plate reader; in the data active means inhibition above about 10%
Mtb hypoxia inh: Mtb hypoxia fluorescent reporter inhibition; 300,000 tested, 0.1% active; fluorescence inhibition, % (concentration not given with the values); M. tuberculosis hypoxia-regulated fluorescent reporter, fluorescence; in the data active means fluorescence inhibition mostly above about 23%, no sharp cut-off; inactive means mostly below about 17%
FadD28 binding: blocks FadD28 binding to the bisubstrate probe; fluorescence polarization; inhibition, % at 12.5 µM; 360,000 tested, 0.22% active; in the data active means inhibition above about 8.5%, passing the limit was not always enough
BioA inh: blocks M. tuberculosis BioA enzyme activity; purified M. tuberculosis BioA enzyme, plate reader; inhibition, % at 9.99 µM; 360,000 tested, 0.096% active; AID 602481; in the data active means inhibition above about 40%
PrP UTR inh: suppresses PrP 5' UTR mRNA reporter expression; 340,000 tested, 0.35% active; AID 488862; inhibition, % (no concentration beside the values); cell-based PrP 5' UTR mRNA reporter, plate reader; in the data active means inhibition above about 52%; further: 0 = median of the neutral control wells
PriA SSB inh: blocks PriA binding to SSB C-terminal tail; AlphaScreen SSBct-PriA binding, biotinylated peptide; inhibition, % at 33 µM; 430,000 tested, 0.6% active; AID 1272365; in the data active means inhibition mostly above about 37%, no sharp cut-off; inactive means mostly below about 20%;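 further: plate controls were negative control peptide for no effect and reference peptide for full effect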
* marks the source's active call; other numbers are inactive results; / = no result shown.

SMILES | TcdB GH inh | Mtb hypoxia inh | FadD28 binding | BioA inh | PrP UTR inh | PriA SSB inh
CCN(CC)Cc1ccc(O)c2ncccc12 | / | / | / | / | / | 139.0*
O=C(O)CCNc1cc(N2CCN(C(=O)c3ccco3)CC2)c2noc3c2c1C(=O)c1ccccc1-3 | 1.0 | / | 22.2* | -107.7 | -5.2 | 54.3*
Cc1ccc(OCC(=O)Nc2ccc3c(c2)OCO3)c(C)c1 | 1.2 | 8.7 | -4.5 | / | -38.9 | -9.3
COc1cnc(-c2ccccn2)nc1Oc1ccc(F)cc1F | 1.0 | -3.3 | 0.7 | / | -13.8 | 53.5*
C=CCc1ccc(O)c(-c2ccc(O)c(CC=C)c2)c1 | 11.5* | / | -2.5 | 6.6 | -21.8 | 3.7
Cc1nc2ncccn2c1-c1csc(Nc2ccccc2)n1 | -0.8 | 7.4 | 0.0 | / | 0.7 | 7.3
CCc1ccc(O)c2ncccc12 | / | / | / | / | / | 27.9
Cc1cccc(-c2ccc(C=Nc3c(C)n(C)n(-c4ccccc4)c3=O)o2)c1 | / | / | -2.0 | 0.3 | -23.7 | 49.9*
O=C(Nc1ccc(O)cc1)c1ccc2c(c1)C(=O)N(Cc1ccco1)C2=O | 16.4* | 12.6 | 0.6 | / | -28.7 | 10.7
C=CCN=c1scc(C)n1/N=C/c1ccc(O)c(O)c1 | 15.3* | / | 1.6 | / | -26.6 | /
Cc1ccccc1S(=O)(=O)N1CCCCN2[C@H](C1)[C@@H](c1ccc(-c3cccnc3)cc1)[C@@H]2CO | 0.8 | / | / | 0.1 | / | /
Cc1cc(C(=O)COC(=O)c2n[nH]c3ccccc23)c(C)n1CC1CCCO1 (stereo unspecified) | / | / | -1.9 | -0.8 | -10.4 | -10.3
CCOc1ccc(C)cc1S(=O)(=O)NCc1ccsc1 | / | / | / | / | / | -15.0
Cc1cc(O)c(C(C)C)cc1N=Cc1ccccc1[N+](=O)[O-] | 3.5 | 20.1 | -2.9 | -0.1 | -18.3 | 0.3
Cc1c(Br)c(=O)oc2c(Br)c(O)c(O)cc12 | -4.1 | 15.7 | 13.3* | / | 0.0 | 0.3
CC(=O)c1cccc(OCC(=O)c2cc(C)n(-c3cc(C)on3)c2C)c1 | 16.2* | / | -0.1 | 11.4 | -10.9 | -0.8
CCCCN(C(=O)COC(=O)c1sccc1C)c1c(N)n(CCC)c(=O)[nH]c1=O | 0.6 | / | -3.0 | 0.5 | / | /
CC(=O)N(C)c1ccc(OCC(O)CN(Cc2ccco2)S(=O)(=O)c2ccccc2)cc1 (stereo unspecified) | / | / | / | / | / | -4.0
CN(C)CCCN(C(=O)c1cc2c(ccc3ccccc32)oc1=O)c1nc2cc3c(cc2s1)OCCO3 | / | / | / | / | / | 66.0*
COC(=O)C[C@H]1CC[C@@H]2[C@@H](COc3ccc(NC(=O)c4cccc(OC)c4)cc3C(=O)N2C)O1 | 10.8* | / | / | 11.9 | / | /
CN(C)c1ccc(NC(=O)/C=C/c2c(Cl)cccc2Cl)cc1 | 13.2* | / | -0.4 | / | -108.4 | 31.2
COc1ccc(C(=O)Nc2cc(C)nn2-c2nc3c(cnn3-c3ccc(C)c(C)c3)c(=O)[nH]2)cc1OC | / | / | / | / | / | 91.0*
O=C(c1ccccc1CCc1ccccc1)N1CCCC1 | 1.1 | 7.7 | -3.5 | -5.3 | -23.8 | -4.1
O=C(CN1C(=O)NC2(CCCc3ccccc32)C1=O)c1ccc(Br)cc1 (stereo unspecified) | -1.2 | 6.7 | 17.2* | -1.6 | -10.5 | -5.9
CN(C)CCCn1cnc2c(c1=N)C(c1ccccc1)c1ccc3ccccc3c1O2 (stereo unspecified) | 0.3 | / | -18.3 | 0.6 | -38.5 | 51.0*
SMILES | TcdB GH inh | Mtb hypoxia inh | FadD28 binding | BioA inh | PrP UTR inh | PriA SSB inh
Cc1ccc(CN=c2c([N+](=O)[O-])nn(-c3cccc(C)c3)n2O)cc1 | 0.5 | 9.2 | 1.3 | / | 7.8 | 16.3
COc1coc(C(=O)Nc2nc(-c3ccccn3)cs2)cc1=O | / | / | / | / | / | 87.4*
CN(C)c1ccc(N=Nc2ccc(C(=O)O)cc2)cc1 | -4.5 | 2.1 | 1.0 | / | 4.2 | 0.4
Cc1noc(C)c1COC(=O)c1cnc(Cl)c(Cl)c1 | 0.2 | 6.4 | 1.2 | / | -98.9 | -17.8
CCCCCOc1ccc(NC(=O)c2cc(SC)ccc2Cl)cc1 | / | 1.9 | -2.1 | -0.2 | -40.8 | -12.9
Cc1ccc(NNC(=O)c2ccno2)cc1Cl | 72.6* | -3.0 | -1.4 | -0.8 | -9.6 | -4.5
CCCCCn1ccc(=N)cc1 | / | / | -1.2 | -0.6 | -5.9 | -9.0
O=C1NC(=O)N(c2ccc(Br)cc2)C(=O)/C1=C/c1ccsc1 | / | -0.2 | 0.9 | / | -19.5 | -7.5
Cc1cc(C(=O)N/N=C/c2c(CO)cnc(C)c2O)c2ccccc2n1 | -1.0 | / | -4.2 | -1.7 | 4.1 | /
c1ccc(Nc2cccc(Nc3ccccc3)n2)cc1 | / | / | -2.4 | -1.2 | -31.7 | 71.7*
CCOc1ccc(NC(=S)NN(C)C(=S)Nc2ccc(OCC)cc2)cc1 | / | 10.8 | 1.8 | / | 3.9 | 40.2*
CC(=O)c1cccc(NC(=O)NC2CC(=O)N(c3ccccc3)C2)c1 (stereo unspecified) | / | / | / | / | / | -1.0
Cc1ccc(C2c3c(C)nn(-c4ccc([N+](=O)[O-])cc4)c3N=C3C(=O)Nc4ccccc4N32)cc1 (stereo unspecified) | / | 40.1* | / | / | / | /
O=C(Nc1cccc(O)c1)c1cccc(C(=O)Nc2cccc(O)c2)c1 | 3.2 | 47.4* | -8.9 | 26.8 | -4.2 | 31.6
Cn1c(N)c(C(=O)CSc2nnc(N)s2)c(=O)n(C)c1=O | 0.1 | 3.0 | -0.9 | -1.0 | -3.5 | -6.5
CCOC(=O)N1CCN(S(=O)(=O)c2cc(Cl)c(OC)cc2Cl)CC1 | / | / | 0.4 | 0.1 | 1.5 | -12.2
N#Cc1ccccc1NC(=O)c1cc(=O)c2ccccc2o1 | 0.5 | -2.0 | 12.3* | / | -62.2 | -9.6
